According to PubChem BioAssay (NCATS):
Records with an inconclusive call do not appear. A call without a number means that no potency is given here. Unmarked numbers belong to inactive results. Active and inactive are the calls of the source. Calls follow the shape of the dose curve; as a rule, active = well fitted activation curve with a large enough effect; inconclusive = small, poorly fitted or top-dose-only effect, or another doubt; inactive = no such curve, though single readings can be large or run the other way.
Potency is read from the fitted curve at half-maximal effect.

The compounds below were run against Rap guanine nucleotide exchange factor 3 (Homo sapiens) (UniProt O95398) (assay: Counterscreen qHTS for agonist of cAMP-regulated guanine nucleotide exchange factor 3 (EPAC1) (AID 1645889; also: nearly all actives have a fitted effect of over 40% in size)). Settings: EPAC1 Rap1B-BODIPY-GDP exchange, fluorescence; series mostly up to 154 µM.
In short: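 Measured: fluorescence of BODIPY-GDP bound to Rap1B, which falls as exchange proceeds. Conditions include 50 uM competing GDP, 5 and 30 min reads, and a later cAMP challenge for antagonist detection.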
With `CCCCC[C@@H]1C=C(C(=O)O)[C@H](c2ccc(Cl)c(Cl)c2)N1S(=O)(=O)c1ccc(C)cc1` the Potency was “inactive”. Compound `Cc1ccc(C2(c3noc(CN(C)CC4CCCCO4)n3)CCCC2)cc1` (configuration not stated) has an activation of -0.372% [at 30.8 µM]. `Cc1ccc(C2N(c3cccc(Cl)c3)C(=O)N3CCCN23)cc1` (configuration not stated) was tested, and the activation was 3.03% [at 30.8 µM]. In the case of `COc1ccc(C(=O)N(Cc2ccccc2)c2cccc(C)c2)cc1`, the Potency is reported as “inactive”. Work on `Cc1ccc(CN(Cc2ccco2)C(=O)c2ccco2)cc1` yielded an activation of 27.7% [at 30.8 µM]. For `O=C(O)CCCN1C(=O)/C(=C/c2cn(-c3ccccc3)nc2-c2cccs2)SC1=S`, the Potency was 15.8 µM (active). In the case of `COc1ccc(-c2ccc(CCC(=O)O)n2-c2ccc(Cl)cc2C)cc1`, the Potency is reported as “inactive”. Compound `O=C(O)Cc1ccc(NC(=O)C(c2ccccc2)c2ccccc2)cc1` has an activation of 5.55% [at 30.8 µM]. For `CNc1snc(C)c1C(=O)OCC(=O)Nc1ccc(C)cc1F`, the Potency was “inactive”. With `COC(=O)c1ccc2nc(-c3ccc(OC)c(OC)c3)c(CC3CCCCC3)n2c1` the Potency was “inactive”. With `CC(=O)O[C@H]1c2ccccc2-c2ccccc2[C@@H]1OC(C)=O` the activation was 8.91% [at 30.8 µM]. For `O=C(c1noc2c1CCc1ccccc1-2)N1CCCc2ccccc21`, the Potency was “inactive”. With `COC(=O)c1ccc2nc(-c3cccc(Br)c3)c(Cc3ccsc3)n2c1` the activation was 17.8% [at 30.8 µM]. With `CCCC[C@@H]1C=C(C(=O)O)[C@H](c2ccc(Cl)c(Cl)c2)N1S(=O)(=O)c1ccc(C)cc1` the Potency was “inactive”. For `COC(=O)c1ccc2nc(-c3ccc(F)cc3)c(Cc3cccc(F)c3)n2c1`, the Potency was “inactive”. In the case of `Cc1ccc(-c2nn3cnnc3c3ccccc23)cc1C`, the activation is reported as 5.84% [at 30.8 µM]. `Cc1ccc2cccc(Oc3nnnn3-c3ccccc3)c2n1` was tested, and the Potency was “inactive”.
